Assay [1] is described as follows: qHTS RealTime-Glo MT Cell Viability Assay in HepG2 cells - 8 hour (AID 1224873). Note: nearly all actives have a fitted effect of over 55% in size. Note: potency is the fitted concentration of half-maximal effect. An outline of the steps: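 HepG2 cells (600/well) mixed with RealTime-Glo MT reagent, settled 5 h at 37 C/5% CO2 before compound addition. Nonlytic NanoLuc luminescence from viable-cell prosubstrate reduction read repeatedly during 40 h treatment at 37 C.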
Assay [2] is described as follows: qHTS RealTime-Glo MT Cell Viability Assay in HEK293 cells - 40 hour (AID 1224874). Note: nearly all actives have a fitted effect of over 50% in size. Note: potency is the fitted concentration of half-maximal effect. The conditions noted are these: RealTime-Glo luminescence; max response: active compounds read low. An outline of the steps:
(§1)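 HEK293 + NanoLuc + prosubstrate, 600 cells/well; 5 h, 37 C/5% CO2; compound 23 nL in DMSO by pintool; 37 C; luminescence read at 0, 8, 16, 24, 32 and 40 h time points.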
A general note: In qHTS, concentration-response curves come from the screen itself.

Assay [3] can be described thus: A CellTox Green Cytotoxicity Assay to monitor cytotoxicity in HEK293 cells - 24 hour (AID 1224875). Note: nearly all actives have a fitted effect of over 45% in size. Note: potency is the fitted concentration of half-maximal effect. Summed up: (§2)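 Tox21 screen in HEK293: membrane-impermeant cyanine dye fluoresces on binding dead-cell DNA; compound pinned 5 h post-seeding, plates held at 37 C, signal read repeatedly through 40 h.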
A short description of assay [4]: A CellTox Green Cytotoxicity Assay to monitor cytotoxicity in HepG2 cells - 16 hour (AID 1224876). Note: nearly all actives have a fitted effect of over 45% in size. Note: potency is the fitted concentration of half-maximal effect. Summed up:
(§3)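 Measurements at 0, 8, 16, 24, 32 and 40 h of treatment captured CellTox Green fluorescence in HepG2 cells that had been co-plated with reagent and preincubated 5 h at 37 C/5% CO2.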

Assay [5] in a line: qHTS RealTime-Glo MT Cell Viability Assay in HepG2 cells - 32 hour (AID 1224877). Note: nearly all actives have a fitted effect of over 55% in size. Note: potency is the fitted concentration of half-maximal effect. Summed up: (§4)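 Cell number in HepG2 cultures estimated from NanoLuc luminescence generated by metabolic reduction of a prosubstrate by living cells. The homogeneous, nonlytic format allowed repeated reads at 0, 8, 16, 24, 32 and 40 h of compound exposure.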
Assay [6] can be described thus: A CellTox Green Cytotoxicity Assay to monitor cytotoxicity in HepG2 cells - 24 hour (AID 1224878). Note: nearly all actives have a fitted effect of over 45% in size. Note: potency is the fitted concentration of half-maximal effect. Summed up:
as §3

A short description of assay [7]: qHTS RealTime-Glo MT Cell Viability Assay in HEK293 cells - 0 hour (AID 1224880). Note: top concentration of the series differs between compounds; nearly all actives have a fitted effect of over 45% in size. An outline of the steps:
as §1

Assay [8] in a line: A CellTox Green Cytotoxicity Assay to monitor cytotoxicity in HEK293 cells - 32 hour (AID 1224881). Note: nearly all actives have a fitted effect of over 40% in size. Note: potency is the fitted concentration of half-maximal effect. Summed up: as §2
Assay [9] can be described thus: A CellTox Green Cytotoxicity Assay to monitor cytotoxicity in HepG2 cells - 0 hour (AID 1224882). Note: nearly all actives have a fitted effect of over 35% in size. Summed up:
as §3

A short description of assay [10]: A CellTox Green Cytotoxicity Assay to monitor cytotoxicity in HepG2 cells - 32 hour (AID 1224883). Note: nearly all actives have a fitted effect of over 50% in size. Note: potency is the fitted concentration of half-maximal effect. An outline of the steps:
as §3

Assay [11] is described as follows: A CellTox Green Cytotoxicity Assay to monitor cytotoxicity in HEK293 cells - 8 hour (AID 1224884). Note: nearly all actives have a fitted effect of over 35% in size. Note: potency is the fitted concentration of half-maximal effect. Summed up: as §2
Assay [12] is described as follows: qHTS RealTime-Glo MT Cell Viability Assay in HepG2 cells - 16 hour (AID 1224885). Note: nearly all actives have a fitted effect of over 50% in size. Note: potency is the fitted concentration of half-maximal effect. An outline of the steps: as §4
Assay [13] can be described thus: qHTS RealTime-Glo MT Cell Viability Assay in HEK293 cells - 24 hour (AID 1224886). Note: nearly all actives have a fitted effect of over 50% in size. Note: potency is the fitted concentration of half-maximal effect. An outline of the steps: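 Homogeneous bioluminescent viability format in HEK293 cells (600 cells/well). Following 5 h at 37 C/5% CO2, 23 nL compound was pintooled; the signal was measured repeatedly during 40 h incubation.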
Assay [14] is described as follows: qHTS RealTime-Glo MT Cell Viability Assay in HEK293 cells - 8 hour (AID 1224887). Note: nearly all actives have a fitted effect of over 50% in size. Note: potency is the fitted concentration of half-maximal effect. Summed up: as §1
Assay [15] is described as follows: A CellTox Green Cytotoxicity Assay to monitor cytotoxicity in HEK293 cells - 16 hour (AID 1224888). Note: nearly all actives have a fitted effect of over 35% in size. Note: potency is the fitted concentration of half-maximal effect. Summed up: as §2
Assay [16] in a line: qHTS RealTime-Glo MT Cell Viability Assay in HepG2 cells - 0 hour (AID 1224889). Note: nearly all actives have a fitted effect of over 50% in size. An outline of the steps: as §4
Assay [17] is described as follows: A CellTox Green Cytotoxicity Assay to monitor cytotoxicity in HepG2 cells - 8 hour (AID 1224890). Note: nearly all actives have a fitted effect of over 45% in size. Note: potency is the fitted concentration of half-maximal effect. An outline of the steps: as §3
A short description of assay [18]: qHTS assay to identify small molecule antagonists of the estrogen receptor alpha (ER-alpha) signaling pathway using the BG1 cell line in the presence of 0.1 nM 17-beta-estradiol - cell viability counter screen (AID 1259241). Note: nearly all actives have a fitted effect of over 40% in size. Note: potency is the fitted concentration of half-maximal effect. Summed up: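 Live-cell protease activity (CellTiter-Fluor fluorescence, 30 min) was read in the same wells after VM7Luc4E2 cells had been exposed to compounds with 0.1 nM 17beta-estradiol for 22 hr at 37C.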

A short description of assay [19]: qHTS assay to identify small molecule antagonists of the androgen receptor (AR) signaling pathway using the MDA cell line in the presence of 0.5 nM R1881 - cell viability counter screen (AID 1259242). Note: nearly all actives have a fitted effect of over 45% in size. Note: potency is the fitted concentration of half-maximal effect. An outline of the steps: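 Concentration-response screen of compounds for toxicity in MDA-kb2 reporter cells: 16 hr at 37C with 0.5 nM R1881, endpoint live-cell protease fluorescence measured in the reporter wells.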

Assay [20] is described as follows: A CellTox Green Cytotoxicity Assay to monitor cytotoxicity in HepG2 cells - 40 hour (AID 1224879). Note: nearly all actives have a fitted effect of over 40% in size. Note: potency is the fitted concentration of half-maximal effect. An outline of the steps:
as §3

Where “and” joins values, the source holds several entries; their conditions need not be identical. Equal entries are not always repeated. A number with no mark means an inactive call. Inconclusive results are not listed. Calls of active or inactive are those of the source. Calls come from the whole dose curve; as a rule, active = well fitted curve in the direction sought with a large enough effect in the repeat runs; inconclusive = weak or mixed curves; inactive = no such curve, though single readings can be large; an effect the other way counts as inactive or inconclusive.
% is set by controls: 0 for no effect and ±100 for the full control effect.

With `OCCCc1cccnc1`, the Potency result in assay [1], in assay [3], in assay [4], in assay [5], in assay [6] and in [7] was “inactive” in each case. In addition, the Potency result in assay [8], in assay [9], in assay [10], in assay [11], in assay [12] and in assay [13] was “inactive” each time. Further, the Potency result in assay [14], in assay [15], in assay [16], in assay [17], in [18] and in [19] was “inactive” in each case. The max response in [2] was -2.22%.
`CC(C)=CCCC(C)O` (centres undefined): the Potency entry in [1], in assay [3], in [4], in assay [5], in [6] and in assay [7] was “inactive” in each case. The Potency result in assay [8], in assay [9], in assay [10], in assay [12], in assay [13] and in [14] was “inactive” in each case. Moreover, the Potency entry in assay [15], in assay [16], in assay [17], in assay [18] and in [19] was “inactive” each time. For the same compound, in assay [2], the max response was 0.513%.
Consider `CCCC(C)CCC(C)=O` (centres undefined), for which the Potency entry in assay [1], in assay [3], in assay [4], in assay [5], in [6] and in assay [7] was “inactive” in each case. For the same compound, the Potency entry in assay [8], in assay [10], in assay [11], in assay [12], in [13] and in assay [14] was “inactive” each time. Besides, the Potency result in assay [15], in assay [16], in assay [17], in assay [18] and in assay [19] was “inactive” in each case. The max response in assay [2] was 12.6%.
For the compound `C=C(C)CCCC`, the Potency result in [1], in assay [3], in assay [4], in assay [5], in assay [20] and in assay [7] was “inactive” in each case. For the same compound, the Potency result in assay [8], in assay [9], in [10], in assay [11], in [12] and in assay [13] was “inactive” in each case. Besides, the Potency result in [14], in assay [15], in assay [16], in assay [17], in assay [18] and in assay [19] was “inactive” in each case. Also, in [2], the max response is 3.81%.
As for `CC1CCCNC1` (centres undefined), the Potency result in [1], in [3], in [4], in assay [5], in assay [6] and in assay [7] was “inactive” each time. Moreover, the Potency entry in [8], in assay [9], in [10], in [12], in [13] and in assay [14] was “inactive” each time. For the same compound, the Potency result in [15], in assay [16], in [17], in [18] and in assay [19] was “inactive” in each case. Moreover, the max response in assay [2] was -11.1%.
Take `CO[Si](CCCNCCNCCN)(OC)OC`: the Potency entry in assay [1], in assay [3], in [4], in assay [5], in [20] and in [7] was “inactive” each time. For the same compound, the Potency entry in [8], in [9], in assay [10], in assay [11], in [12] and in assay [13] was “inactive” each time. The Potency result in assay [14], in assay [15], in assay [16], in assay [18] and in assay [19] was “inactive” each time. For the same compound, the max response in [2] was 4.89%.
In the case of `CCCCCCCC/C=C\CCCCCCCC(=O)OCCOC(=O)CCCCCCC/C=C\CCCCCCCC`, the Potency entry in assay [1], in assay [3], in assay [4], in assay [5], in assay [6] and in assay [20] was “inactive” each time. The Potency result in assay [8], in assay [10], in [11], in [12], in assay [13] and in assay [15] was “inactive” each time. Moreover, the Potency entry in assay [16], in assay [17], in assay [18] and in assay [19] was “inactive” in each case. The max response in [2] was -19.3%. Moreover, the Potency in assay [14] is 20.2 µM (active).
With `CCN=C1C=CC(=C(c2ccc(N(CC)CC)cc2)c2ccc(N(CC)CC)cc2)c2ccccc21`, the Potency in [1] is 19.4 µM (active); in assay [2] it was 5.46 µM (active); in [3], 19.4 µM (active); in assay [4] it was 19.4 µM (active); in assay [5], 19.4 µM (active); in [6] it was 17.3 µM (active). Also, the Potency in assay [20] was 19.4 µM (active); in assay [8], 13.7 µM (active); in [10], 19.4 µM (active); in [12], 19.4 µM (active); in assay [13], 7.71 µM (active); in assay [14] it was 17.3 µM (active). For the same compound, the values for the Potency in assay [15], in assay [18] and in [19] were 19.4 µM (active), 24.2 µM (active) and 2.71 µM (active), respectively. Besides, the Potency entry in [9] was “inactive”.
`CCCCCCCCCCCCCC[n+]1ccccc1`: the Potency in assay [1] was 49 µM (active); in [2], 1.74 µM (active); in [3] it was 38.9 µM (active); in assay [4] it was 19.5 µM (active); in assay [5] it was 12.3 µM (active); in assay [6], 15.5 µM (active). Further, the Potency in [8] is 34.7 µM (active); in assay [10] it was 11 µM (active); in [11] it was 54.9 µM (active); in [12], 21.9 µM (active); in assay [13] it was 6.16 µM (active); in assay [14], 54.9 µM (active). Besides, the Potency is 54.9 µM (active) in assay [15], 49 µM (active) in [17] and 24.3 µM (active) in assay [19]. The Potency result in [7], in [9] and in assay [16] was “inactive” each time.
In the case of `C=CC(=C)CCC=C(C)C`, the Potency entry in assay [1], in assay [3], in assay [4], in assay [5], in assay [6] and in [7] was “inactive” throughout. In addition, the Potency entry in assay [8], in [9], in assay [10], in [11], in [13] and in [14] was “inactive” each time. The Potency result in assay [15], in [16], in assay [17], in assay [18] and in assay [19] was “inactive” in each case. For the same compound, the max response in [2] is 8.59%.
On to `O=C1OC(=O)c2ccc3c4c(ccc1c24)C(=O)OC3=O`, for which the Potency entry in assay [1], in [3], in assay [4], in [5], in [20] and in assay [7] was “inactive” throughout. The Potency entry in assay [8], in [9], in [10], in assay [11], in [12] and in assay [13] was “inactive” throughout. Moreover, the Potency entry in [14], in assay [15], in assay [16], in assay [17], in assay [18] and in [19] was “inactive” each time. The max response in [2] was 0.327%.
`CSc1ccc2c(c1)N(CCC1CCCCN1C)c1ccccc1S2` (centres undefined): the Potency in assay [1] was 54.7 µM (active) and 23.9 µM (active); in assay [2], 15.4 µM (active); in assay [3] it was 24.4 µM (active); in [4], 54.7 µM (active) and 26.8 µM (active); in assay [5] it was 43.5 µM (active) and 26.8 µM (active); in assay [6] it was 38.7 µM (active) and 23.9 µM (active). For the same compound, the Potency was 34.5 µM (active) and 23.9 µM (active) in [20]; 30.8 µM (active) in [8]; 34.5 µM (active) and 23.9 µM (active) in assay [10]; 54.7 µM (active) and 23.9 µM (active) in assay [12]; 15.4 µM (active) in [13]; 19.4 µM (active) in assay [14]. The Potency in assay [15] was 30.8 µM (active); in [19] it was 54.3 µM (active). Also, the Potency entry in assay [9] was “inactive”.

Source of the values: PubChem BioAssay (Tox21).
